# Laboratory results taken from PubChem BioAssay AID588466 (NMMLSC, 2011).
# In all, about 2,100 compounds went through this assay and about 30 (1%) were called active. A selection follows. A number with no mark means an inactive call.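 The calls were made as follows: active = compounds whose mean binding response over two repeats is below 75% of the DMSO control; inactive = the rest.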
# Target: Desmoglein-3 (Homo sapiens) (UniProt P32926)
# Assay: blockers of pemphigus antibody–desmoglein-3 interaction – biochemical, cherry pick 1, bead-based, flow cytometry, confirmation (AID 588466);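 also: 100% = 2% DMSO vehicle and 0% = excess soluble DSG3 blocking control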
# Conditions: Protein G beads with DSG3, scFv-GFP binding, at 10 µM, stronger effect = lower value
# Sequence of Desmoglein-3 (Homo sapiens) (P32926 whole entry, looked up): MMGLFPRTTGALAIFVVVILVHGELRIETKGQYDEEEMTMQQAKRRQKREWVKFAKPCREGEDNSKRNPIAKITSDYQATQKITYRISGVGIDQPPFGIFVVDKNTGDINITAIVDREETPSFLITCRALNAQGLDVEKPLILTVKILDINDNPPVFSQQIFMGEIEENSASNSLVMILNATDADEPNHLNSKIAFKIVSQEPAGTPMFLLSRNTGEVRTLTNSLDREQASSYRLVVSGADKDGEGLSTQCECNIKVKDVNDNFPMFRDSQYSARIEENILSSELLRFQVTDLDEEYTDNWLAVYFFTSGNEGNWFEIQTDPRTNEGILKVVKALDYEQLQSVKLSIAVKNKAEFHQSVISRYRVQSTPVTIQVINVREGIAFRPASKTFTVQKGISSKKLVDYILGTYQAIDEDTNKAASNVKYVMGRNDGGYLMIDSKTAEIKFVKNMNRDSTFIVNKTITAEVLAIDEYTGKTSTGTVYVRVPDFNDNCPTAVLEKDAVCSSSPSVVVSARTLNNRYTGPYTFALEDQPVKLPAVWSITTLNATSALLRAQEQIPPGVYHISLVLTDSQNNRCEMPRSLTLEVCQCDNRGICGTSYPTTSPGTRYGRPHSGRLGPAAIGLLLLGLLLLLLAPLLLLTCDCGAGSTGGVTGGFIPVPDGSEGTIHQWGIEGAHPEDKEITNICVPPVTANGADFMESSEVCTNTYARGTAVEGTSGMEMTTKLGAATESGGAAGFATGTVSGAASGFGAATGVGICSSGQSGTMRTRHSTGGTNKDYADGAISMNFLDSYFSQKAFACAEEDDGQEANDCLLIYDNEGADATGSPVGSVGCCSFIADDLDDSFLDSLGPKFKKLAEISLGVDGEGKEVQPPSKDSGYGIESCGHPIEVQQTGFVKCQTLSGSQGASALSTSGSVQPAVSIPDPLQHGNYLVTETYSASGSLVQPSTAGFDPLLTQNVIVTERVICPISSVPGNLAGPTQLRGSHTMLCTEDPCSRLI
row,SMILES,binding response (% of DMSO)
1,O=C(COc1ccccc1Cl)NCCNC(=O)c1ccccn1,101%
2,Cc1ccc(NC(=O)Cc2ccc([N+](=O)[O-])cc2)c(Br)c1,95.5%
3,O=C(Nc1cc(Cl)ccc1-n1cncn1)c1cn2ccccc2n1,111%
4,COc1ccc(-c2ccc(-c3nc4c(c(=O)[nH]c(=O)n4Cc4ccccc4)n3C)o2)c([N+](=O)[O-])c1,87.1%
5,Cc1ccccc1NC(=O)Nc1nc2ccc(S(C)(=O)=O)cc2s1,89.9%
6,CSc1ccccc1OCc1cc(C(=O)N2CCN(Cc3nccn3C)CC2)no1,106%
7,COc1ccc(NC(=O)c2cc(-c3ccco3)nc3ccccc23)cc1,74.5%
8,COc1ccc(-c2cn3c(C)c(C(=O)NC(C)C)sc3n2)cc1,95.9%
9,O=C1CSC(c2ccncc2)N1Cc1ccco1 (stereo not given),106%
10,Cc1ccc(NC(=O)CN2C(=O)NC(Cc3c[nH]c4ccccc34)C2=O)cc1S(=O)(=O)N1CCCCC1 (stereo not given),102%
11,COc1ccc(CC(=O)Nc2cccc(C(=O)NN3C(=O)c4ccccc4C3=O)c2C)cc1,102%
12,CCOC(=O)CSc1nc2sc(C)c(C)c2c(=O)n1N,104%
13,COC(=O)[C@]1(C)N[C@H](CN(C)C(=O)Nc2ccc(OC)cc2)[C@@H]2C(=O)N(C)C(=O)[C@@H]21,95.3%
14,CC(=O)Nc1nnc(CCS(=O)(=O)c2ccc(C)c(C)c2)s1,104%
15,CSCC[C@H](NC(=O)C1CCN(S(=O)(=O)c2ccc(C)cc2)CC1)C(=O)NCc1ccco1,106%
16,CC(C)CNC(=O)c1ccccc1NC(=O)CN(c1ccccc1)S(=O)(=O)N(C)C,102%
17,Cc1cnc(C(=O)N2CCN(S(=O)(=O)c3cc(C(F)(F)F)cc(C(F)(F)F)c3)CC2)cn1,110%
18,CCN(CC)CC(=O)NN=C(c1ccccc1)c1ccccc1,100%
19,CCn1cc(C(=O)NCc2cccnc2)c(=O)c2cc(F)c(N3CCN(C(=O)c4ccco4)CC3)cc21,105%
20,Cc1c(C(=O)N2CCN(c3ccc(F)cc3)CC2)sc2nc(-c3ccccc3)cn12,101%
21,Cc1nc2scc(C)n2c(=O)c1S(=O)(=O)NCc1ccc(F)cc1,107%
22,COc1ccccc1CN(C)C[C@@H]1OCc2cnnn2CCCC(=O)N([C@@H](C)CO)C[C@H]1C,96.2%
23,Cc1cc(=O)oc2cc(OCC(=O)OCC(=O)Nc3ccccc3Br)ccc12,112%
24,O=C(O)c1ccc(-c2ccc(/C=C3\NC(=O)N(Cc4ccc(Cl)cc4)C3=O)o2)cc1Cl,103%
25,O=C(Nc1ccc(N2CCN(C(=O)c3ccccc3)CC2)cc1)c1cc2ccccc2o1,93.8%
